Results from PubChem BioAssay AID492998 (Southern Research Specialized Biocontainment Screening …, 2010).
In all, about 2,300 compounds went through this assay and about 550 (24%) were called active. The rule behind the calls is not given here. Not all results are given here. Results with a measured potency or affinity are listed apart.

Test: Vero E6 cell cytotoxicity, dose response, cytotoxicity control for non-replicating M. tuberculosis project, secondary assay (AID 492998)
Settings: series mostly up to 20 µM
With `CCOC(=O)CNc1ccc(C(=O)OCC)cc1[N+](=O)[O-]` the outcome was “inactive”.
In the case of `CC(C)c1ccc(N2C(=O)NC(=O)/C(=C/C=C/c3ccco3)C2=O)cc1`, the outcome is reported as “inactive”.
In the case of `Brc1ccc(CSc2nnc(-c3ccco3)o2)cc1`, the outcome is reported as “inactive”.
With `CCCc1ccc(OCc2ccc(C(=O)N/N=C/c3cccnc3)o2)cc1` the outcome was “inactive”.
With `Cc1cc(C)n(CC(=O)N/N=C/c2ccc([N+](=O)[O-])s2)n1` the outcome was “inactive”.
With `CN1C(=O)NC(=O)/C(=C/c2ccc([N+](=O)[O-])s2)C1=O` the outcome was “inactive”.
With `NC(=O)c1ccc(N=Cc2ccc([N+](=O)[O-])s2)cc1` the outcome was “inactive”.
With `O=c1oc(/C=C/c2ccc([N+](=O)[O-])s2)nc2ccccc12` the outcome was “inactive”.
With `NNC(=O)CNC(=O)C12CC3CC(CC(C3)C1)C2` the outcome was “inactive”.
With `COc1ccccc1C1=NOC(COC(=O)c2ccc([N+](=O)[O-])cc2)C1` (stereo not given) the outcome was “inactive”.
With `COCCNC(=O)c1cc2cc(Cl)cc(Cl)c2oc1=O` the outcome was “inactive”.
For `Cc1cccc(OC(=O)c2sc3ncn(C)c(=O)c3c2C)c1`, the outcome was “inactive”.
For `CCn1c2ccccc2c2cc(CNCc3ccc(OC)cc3OC)ccc21`, the outcome was “inactive”.
In the case of `O=C(COc1ccc(Cl)cc1)OCC(=O)N1CCCc2ccccc21`, the outcome is reported as “inactive”.
For `CC(C)(C)/C(O)=C/c1nc2ccccc2oc1=O`, the outcome was “inactive”.
In the case of `COc1ccc(NC(=O)c2cnc(SC)nc2)cc1`, the outcome is reported as “inactive”.
In the case of `COc1ccc(NC(=O)CO/N=C2/CCCc3nonc32)c(OC)c1`, the outcome is reported as “inactive”.
For `CCOC(=O)N1CCC(N2CCCC(C(=O)c3ccc4cc(OC)ccc4c3)C2)CC1` (stereo not given), the outcome was “inactive”.
For `COc1ccc(C(=O)COC(=O)c2ccc(Cl)nc2)c(OC)c1`, the outcome was “inactive”.
With `O=C(COC(=O)CC1CCCC1)Nc1ccc(OC(F)F)cc1` the outcome was “inactive”.
In the case of `CCCCOC(=O)c1ccc(OC(=O)c2cccnc2)cc1`, the outcome is reported as “inactive”.
With `Cc1cc(C)cc(OC(=O)c2cccnc2)c1` the outcome was “inactive”.
With `CCc1cccc(OCCCn2ccnc2)c1` the outcome was “inactive”.
In the case of `CN1/C(=C\C(=O)COC(=O)C2COc3ccccc3O2)C(C)(C)c2ccccc21` (stereo not given), the outcome is reported as “inactive”.
With `CN1/C(=C\C(=O)COC(=O)c2ccc([N+](=O)[O-])o2)C(C)(C)c2ccccc21` the outcome was “inactive”.
For `C=CC(=O)Oc1ccc(N2Cc3ccccc3C2=O)cc1`, the outcome was “inactive”.
With `CC1=NN(C(=O)CCCc2ccccc2)C(O)(C(F)(F)F)C1` (stereo not given) the outcome was “inactive”.
For `Cc1ccc(/C(O)=C/c2nc3ccccc3oc2=O)cc1`, the outcome was “inactive”.
For `CN(CC(=O)Nc1ccc(Cl)cc1)C1CCCCC1`, the outcome was “inactive”.
For `COc1ccc(OCCCC(=O)Nc2ccc(N3CCOCC3)cc2)cc1`, the outcome was “inactive”.
In the case of `CCOCCOC(=O)c1ccc(NC(=O)C2COc3ccccc3O2)cc1` (stereo not given), the outcome is reported as “inactive”.
For `CCOC(=O)COc1ccc2c(c1)c(C(C)=O)c(C)n2Cc1ccccc1`, the outcome was “inactive”.
With `Cc1c(C(=O)N(C)C)sc2nc(-c3ccccn3)[nH]c(=O)c12` the outcome was “inactive”.
With `Cc1nnc(SCCC(=O)Nc2ccc(Cl)cc2)o1` the outcome was “inactive”.
With `CCOc1ccc(OCC(=O)Nc2nccs2)cc1` the outcome was “inactive”.
For `CCOc1ccc2nc(/N=C/c3nc(-c4ccccc4)oc3O)sc2c1`, the outcome was “inactive”.
In the case of `O=C(COc1ccccc1)NNc1nc2ccccc2s1`, the outcome is reported as “inactive”.
In the case of `Cc1nc2ccc(OC(=O)c3ccccc3)cc2s1`, the outcome is reported as “inactive”.
In the case of `CCCNC(=O)OCC12CC3CC(CC(C3)C1)C2`, the outcome is reported as “inactive”.
In the case of `N=C1/C(=C/c2ccc(OC(=O)c3ccco3)cc2)C(=O)N=C2SC=CN12`, the outcome is reported as “inactive”.
With `c1ccc(CNCCC(Cc2ccccc2)c2ccco2)cc1` (stereo not given) the outcome was “inactive”.
For `CC(C)(C)C(=O)/C=C/Nc1ccccc1O`, the outcome was “inactive”.
With `CC(=O)c1ccc(Sc2nnnn2-c2ccccc2)c([N+](=O)[O-])c1` the outcome was “inactive”.
For `Cc1cc(C)n(C(=O)c2ccc([N+](=O)[O-])cc2[N+](=O)[O-])n1`, the outcome was “inactive”.
With `CC(=O)Nc1ccc(NC(=O)c2cc([N+](=O)[O-])cc([N+](=O)[O-])c2)cc1` the outcome was “inactive”.
In the case of `O=C(NCc1cccs1)c1ccc([N+](=O)[O-])cc1`, the outcome is reported as “inactive”.
For `COc1ccc2cc(C(=O)NCc3ccccc3)c(=O)oc2c1`, the outcome was “inactive”.
With `CC(C)OC(=O)c1cc(C(=O)c2cc(Cl)ccc2O)coc1=N` the outcome was “inactive”.
With `O=C(NNc1ccc([N+](=O)[O-])cc1)C1CC1c1ccccc1` (stereo not given) the outcome was “inactive”.
In the case of `CC(C)(C)c1ccc(OCCC(=O)OCC(=O)NC2CC2)cc1`, the outcome is reported as “inactive”.
With `O=C(Oc1ccc(F)cc1)c1ccc2c(=O)n3c(nc2c1)CCC3` the outcome was “inactive”.
For `COC(=O)c1ccc(N2CCN(CCNC(=O)Nc3ccc(OC)cc3)CC2)cc1`, the outcome was “inactive”.
In the case of `C#CCSc1nnc(-c2ccc(C)cc2)o1`, the outcome is reported as “inactive”.
For `C#CCSc1nnc(-c2ccc(O)cc2)o1`, the outcome was “inactive”.
For `Cc1cc(Cl)ccc1N(CC(=O)NCc1ccccc1)S(C)(=O)=O`, the outcome was “inactive”.
With `CCCCn1nnc(NC(=O)COc2ccc(Cl)c(C)c2)n1` the outcome was “inactive”.
In the case of `O=C(COC(=O)CCc1c[nH]c2ccccc12)NCc1ccc2c(c1)OCO2`, the outcome is reported as “inactive”.
With `N#Cc1ccc(COC(=O)CCc2c[nH]c3ccccc23)cc1` the outcome was “inactive”.
For `COc1ccc(OC(=O)CCc2c[nH]c3ccccc23)cc1`, the outcome was “inactive”.
In the case of `O=C(COC(=O)CCc1c[nH]c2ccccc12)NCc1ccc(Cl)cc1`, the outcome is reported as “inactive”.
For `C=Cc1cccc(NC(=O)COc2ccccc2)c1`, the outcome was “inactive”.
With `COc1ccc(Cc2nnc(SCc3ccc([N+](=O)[O-])cc3)o2)cc1` the outcome was “inactive”.
For `Cc1[nH]nc2c1C(c1ccc(-c3ccc(Cl)cc3)o1)C(C#N)=C(N)O2` (stereo not given), the outcome was “inactive”.
In the case of `O=C1/C(=C/c2ccco2)CCC1C1CCCC1` (stereo not given), the outcome is reported as “inactive”.
For `CC(NC(=O)COc1ccccc1F)C1CC2CCC1C2` (stereo not given), the outcome was “inactive”.
With `CCOC(=O)c1ccc(NC(=O)CCSCCc2ccccn2)cc1` the outcome was “inactive”.
With `CCOc1ccc(-c2nc3ccccc3c(=O)o2)cc1` the outcome was “inactive”.
With `CCOC(=O)N1CCC(NS(=O)(=O)c2cc3c(cc2Cl)NC(=O)CO3)CC1` the outcome was “inactive”.
With `CCCNC(=O)N1CCC(c2ccc3c(c2)OCO3)CC1` the outcome was “inactive”.
For `OCC1(CCOc2ccccc2)CCN(Cc2cc(Cl)ccc2O)CC1`, the outcome was “inactive”.
With `COc1ccc(C2(O)CCN(CCCCOc3ccccc3)CC2)cc1` the outcome was “inactive”.
In the case of `COc1cccc2cc(C(=O)c3ccc([N+](=O)[O-])cc3)oc12`, the outcome is reported as “inactive”.
In the case of `CC1COC(=O)C(NNc2ccc(Cl)c(Cl)c2)=N1` (stereo not given), the outcome is reported as “inactive”.
In the case of `CC(=O)Nc1cccc(-c2nc3ccccc3c(=O)o2)c1`, the outcome is reported as “inactive”.
With `CC(C)Cc1cc(C(=O)Nc2ccc(F)cc2F)no1` the outcome was “inactive”.
